Laboratory results taken from the supplement of paper PMC10981050.
Values joined by “and” are separate entries in the source; they are usually repeats but may differ in a detail not shown here. Identical values can stand only once. Counter-ions that a name gives are not always drawn.

How the values were obtained:
Assay in all cases: cell viability relative to vehicle control; higher = less cytotoxic
Conditions in all cases: 10 µM
K562 = test system: K562
Summary of the method: (§1)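 Screening covered the Selleck bioactive, kinase and epigenetic probe libraries, less identity-inconsistent compounds, on CRISPR-edited mutant clones and isogenic wild-type clones of four leukaemia lines. Cells, at 2000 per well in 50 µL medium, received a single 10 µM acoustically dispensed dose. After 48 h the supernatant was removed and CellTiter-Glo luminescence was read. Viability was analysed in Genedata Screener as percent of the on-plate vehicle control.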

MARIMO = test system: MARIMO
Summary of the method: as §1

MOLM14 = test system: MOLM14
Summary of the method: as §1

OCI-AML2 = test system: OCI-AML2
Summary of the method: as §1

SMILES | cell viability (K562; SRSF2 genotype: SRSF2 P95H/wt) | cell viability (K562; SRSF2 genotype: SRSF2 wt/wt) | cell viability (MARIMO; SRSF2 genotype: SRSF2 P95H/wt) | cell viability (MARIMO; SRSF2 genotype: SRSF2 wt/wt) | cell viability (MOLM14; SRSF2 genotype: SRSF2 P95H/wt) | cell viability (MOLM14; SRSF2 genotype: SRSF2 wt/wt) | cell viability (OCI-AML2; SRSF2 genotype: P95H/wt) | cell viability (OCI-AML2; SRSF2 genotype: wt/wt)
COc1cc(C(=O)O)ccc1NC(=O)[C@@H]1N[C@@H](CC(C)(C)C)[C@](C#N)(c2ccc(Cl)cc2F)[C@H]1c1cccc(Cl)c1F [Idasanutlin (RG-7388)] | 96.7% and 98.2% | 86.3% | 116% | 131% | 86.5% | 102% | 102% | 118%
O=C1c2ccc(Nc3ccc(F)cc3F)cc2CCc2ccc(OC[C@H](O)CO)cc21 [Skepinone-L] | 84.7% and 79.7% | 77.7% | 91.7% | 100% | 104% | 102% | 77.2% | 73.7%
COc1cc(O)c(C(=O)/C=C/c2ccccc2)c(OC)c1 [Flavokawain B] | 23.3% and 39% | 58% | 34.5% | 39% | 22.6% | 11.3% | 22.8% | 25.2%
C=CS(=O)(=O)NC1CCN(C(=O)CNc2cc(I)c(Cl)cc2OC)CC1 [K-Ras(G12C) inhibitor 9] | 22.4% and 31% | 82.8% | 36.4% | 81.1% | 60.6% | 84.1% | 22.1% | 30%
CCCCc1nc(C)c(CC(=S)N(C)C)c(=O)n1Cc1ccc(-c2ccccc2-c2nnn[nH]2)cc1 [Fimasartan] | 100% and 107% | 106% | 108% | 109% | 101% | 103% | 106% | 93.1%
Nc1ncnc2c1ncn2[C@@H]1O[C@H](CO)C[C@H]1O [Cordycepin] | 94.3% and 102% | 89.3% | 90.4% | 99% | 102% | 102% | 94.1% | 112%
C=C1C[C@@]23CC[C@H]4[C@@](C)(CCC[C@@]4(C)C(=O)O[C@@H]4O[C@H](CO)[C@@H](O)[C@H](O)[C@H]4O)[C@@H]2CC[C@]1(O[C@@H]1O[C@H](CO)[C@@H](O)[C@H](O)[C@H]1O[C@@H]1O[C@H](CO)[C@@H](O)[C@H](O)[C@H]1O)C3 [Stevioside] | 113% and 107% | 113% | 111% | 97.4% | 112% | 112% | 108% | 106%
CC(C)c1cc2c(cc1S(=O)(=O)O)[C@@]1(C)CCC[C@@](C)(C(=O)O)[C@@H]1CC2 [Ecabet sodium] | 95.2% and 96.4% | 105% | 96.6% | 101% | 97% | 99.7% | 105% | 91.8%
O=C(O)c1ccc(C=C2SC(=S)N(c3cccc(C(F)(F)F)c3)C2=O)cc1 | 94.1% and 97.2% | 95.1% | 94.3% | 105% | 90.2% | 99.7% | 95.5% | 97.9%
CN(C)C(=N)NC(=N)N [Metformin hydrochloride (Glucophage)] | 108% | 110% | 108% | 110% | 105% | 104% | 102% | 116%
CCOC(=O)c1c(CSc2ccccc2)n(C)c2cc(Br)c(O)c(CN(C)C)c12 [Arbidol HCl] | 50.6% and 70.1% | 61.6% | 48% | 54.8% | 47.8% | 32.9% | 53.5% | 43.8%
CC(CN(C)C)Oc1nc(Nc2cc3cccc(Cl)c3cn2)cnc1C#N (stereo not given) | 50.7% and 62.5% | 44.9% | 62.2% | 56.3% | 15.7% | 8.7% | 17% | 18.5%
Nc1cccc2c1C(=O)N(C1CCC(=O)NC1=O)C2=O (stereo not given) [Pomalidomide] | 102% and 96.9% | 88% | 87.4% | 99% | 88.5% | 93.5% | 120% | 121%
NCCc1ccc(O)c(O)c1 [Dopamine hydrochloride (Inotropin)] | 89% and 91.3% | 93.1% | 88.6% | 103% | 80.9% | 100% | 99.9% | 105%
COc1cc(C(=O)NS(=O)(=O)c2ccccc2C)ccc1Cc1cn(C)c2ccc(NC(=O)OC3CCCC3)cc12 [Zafirlukast (Accolate)] | 97.3% and 96.5% | 92.8% | 96% | 110% | 94.3% | 97% | 94.4% | 104%
COc1ccc(/C=C/C(=O)Nc2ccccc2C(=O)O)cc1OC | 98.1% and 98% | 98.1% | 108% | 102% | 98.9% | 100% | 113% | 102%
O=C(O)CSc1cc(NS(=O)(=O)c2ccc(Br)cc2)c2ccccc2c1O | 86.4% and 79.9% | 94.8% | 95.5% | 94.5% | 73.9% | 89.3% | 97.9% | 107%
C[C@@H](N)c1ccc(C(=O)Nc2ccnc3[nH]ccc23)cc1 | 90.4% and 107% | 105% | 65.8% | 78% | 31.2% | 41.1% | 19.1% | 32.1%
OC[C@@H](O)[C@@H](O[C@H]1O[C@H](CO)[C@@H](O)[C@H](O)[C@H]1O)[C@H](O)[C@@H](O)CO [Maltitol] | 98.2% and 88.7% | 98.6% | 99.6% | 105% | 99.6% | 99.9% | 96.8% | 107%
Cc1cccc(CC(=O)N2CCc3c2ccc(-c2cn(C)c4ncnc(N)c24)c3F)n1 | 75.2% and 84.4% | 80.4% | 74.5% | 72.5% | 80.8% | 93.8% | 69.3% | 73.8%
